Assay results as given in PubChem BioAssay (Tox21).
Results filed as inconclusive are left out. Activity calls are given as the source filed them. Unless noted, calls follow the shape of the full dose curve.

Key:
[1] = Nuclear factor erythroid 2-related factor 2/antioxidant responsive element (Nrf2/ARE) small molecule agonists: qHTS cell viability counter screen in human keratinocytes (AID 1919968; active = well fitted curve in the direction sought with a large enough effect in the repeat runs; an effect the other way counts as inactive or inconclusive; also: nearly all actives have a fitted effect of over 55% in size; also: potency is read from the fitted curve at half-maximal effect)
Method in brief: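 Measured as CellTiter-Fluor fluorescence, this readout tracks cytotoxicity in the same wells as the ARE-luciferase screen. HaCaT reporter cells (1,500/well) received compounds after a 5 h pre-incubation and were exposed for 23 h.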

[2] = Nuclear factor erythroid 2-related factor 2/antioxidant responsive element (Nrf2/ARE) small molecule agonists: luciferase reporter gene qHTS assay in human keratinocytes (AID 1919969); also: nearly all actives have a fitted effect of over 35% in size; also: potency is read from the fitted curve at half-maximal effect
[3] = target: Gonadotropin-releasing hormone receptor (Homo sapiens) (UniProt P30968); assay: Human gonadotropin-releasing hormone receptor (GnRHR) small molecule agonists, calcium flux assay in GnRHR-HEK293 cells (AID 1920063); also: nearly all actives have a fitted effect of over 35% in size
Method in brief: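 Fluorescence kinetics (480 nm excitation, 540 nm emission; 3 min, 1 s steps) report calcium mobilisation in human GnRHR-HEK293 cells in agonist mode. Dye incubation: 1 h, 37 C.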

[4] = target: KiSS-1 receptor (Homo sapiens) (UniProt Q969F8); assay: Human kisspeptin (KISS1R) small molecule agonists, calcium flux assay in KISS1R-HEK293 cells (AID 1920064; active = well fitted curve in the direction sought with a large enough effect in the repeat runs; an effect the other way counts as inactive or inconclusive)
Method in brief: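 Measures KISS1R agonism through calcium-sensitive dye fluorescence in stably transfected HEK293 cells, read for 3 min after pin-tool compound delivery; 15-point titrations in triplicate.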

[5] = G protein-coupled receptor (GPCR) small molecule agonists, calcium flux assay: HEK293 wild type cell line counter screen (AID 1920065)
Method in brief: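 Readout: fluorescence at 480 nm excitation/540 nm emission, sampled at 1 s intervals for 3 min. Cells had been cultured 18 h, then dye-loaded 1 h at 37 C before compound or ATP addition.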

[6] = p53 small molecule agonists, cell-based qHTS assay with human liver microsomes (AID 1963577);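 also: p53 response element beta-lactamase reporter cells with liver microsomes plus NADPH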
Method in brief: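 16 h, 37 C exposure of p53RE-bla cells to compounds with human liver microsomes and NADPH (0.5 mg/mL final each); detection via LiveBLAzer mixture, 2 h dark at room temperature.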

[7] = p53 small molecule agonists, cell-based qHTS assay with rat liver microsomes (AID 1963578)
Method in brief: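 With rat liver microsomes and NADPH present (0.5 mg/mL final each), p53RE-bla cells are treated with compound for 16 h at 37 C. LiveBLAzer detection mixture is then applied for 2 h at room temperature in the dark.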

[8] = p53 small molecule agonists, cell-based qHTS assay with rat liver microsomes: qHTS cell viability counter screen (AID 1963580); also: nearly all actives have a fitted effect of over 45% in size
Method in brief: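 p53RE-bla HCT-116 cells were exposed 16 h at 37 C to compounds with rat liver microsomes (0.5 mg/mL) and NADPH (0.5 mg/mL). Viability was measured in the same wells as ATP content by CellTiter-Glo luminescence.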

[9] = p53 small molecule agonists, cell-based qHTS assay: qHTS cell viability counter screen (AID 1963581); also: nearly all actives have a fitted effect of over 45% in size
Method in brief: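 In the same plates used for the p53 bla reporter, HCT-116 cells given compounds for 16 h at 37 C received CellTiter-Glo; luminescence was recorded 30 min later at room temperature.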

[10] = p53 small molecule agonists, cell-based qHTS assay (AID 1963582; active = well fitted activation curve with a large enough effect in the signal ratio in the repeat runs, not every such curve was filed as active; the % refers to the signal ratio)
Method in brief: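 Compounds are pin-transferred in DMSO onto p53RE-bla cells and incubated 16 h at 37 C. The B/G FRET beta-lactamase substrate is then applied for 2 h at RT and fluorescence recorded.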

[11] = target: 5-hydroxytryptamine receptor 2A (Homo sapiens) (UniProt P28223); assay: 5-hydroxytryptamine receptor 2A (HTR2A) small molecule antagonists, cell-based qHTS assay (AID 1963586); also: nearly all actives have a fitted effect of over 45% in size
Method in brief: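 Antagonist-mode intracellular calcium assay: DOI (4 nM) added after 5 min compound pre-incubation at room temperature to dye-loaded HTR2A-CHO cells. Fluorescence followed for 3 min, sampled every second.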

[12] = target: 5-hydroxytryptamine receptor 2A (Homo sapiens) (UniProt P28223); assay: 5-hydroxytryptamine receptor 2A (HTR2A) small molecule agonists, cell-based qHTS assay (AID 1963587); also: nearly all actives have a fitted effect of over 30% in size
Method in brief: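 CHO cells stably expressing human HTR2A, plated 18 h, loaded with calcium dye 1 h at 37 C. Agonist mode: compounds added and intracellular calcium fluorescence recorded kinetically for 2 min at 1 sec intervals.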

[13] = target: Muscarinic acetylcholine receptor M1 (Homo sapiens) (UniProt P11229); assay: Cholinergic receptor muscarinic 1 (CHRM1) small molecule antagonists, cell-based qHTS assay (AID 1963588); also: nearly all actives have a fitted effect of over 40% in size
Method in brief: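 CHRM1-CHO calcium-flux assay, antagonist mode. Cells were seeded 18 h, dye-loaded 1 h at 37 C and given compound for 5 min at RT, then acetylcholine was added at 50nM. FDSS fluorescence was read 3 min; 15 concentrations, three runs.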

[14] = target: Muscarinic acetylcholine receptor M1 (Homo sapiens) (UniProt P11229); assay: Cholinergic receptor muscarinic 1 (CHRM1) small molecule agonists, cell-based qHTS assay (AID 1963589); also: nearly all actives have a fitted effect of over 35% in size
Method in brief: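 Each compound was tested at 15 concentrations across three independent runs on dye-loaded CHO cells stably expressing human CHRM1, reading intracellular calcium fluorescence kinetically at 1 sec intervals.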

[15] = cAMP Responsive Elements (CRE) small molecule agonists, cell-based qHTS assay (AID 1963590)
Method in brief: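 Cell line: CRE-bla HEK 293T; medium DMEM/10% dialyzed FBS/0.1 mM NEAA/1 mM pyruvate/25 mM HEPES; 3 h compound exposure; beta-lactamase FRET readout after 2 h substrate loading at RT.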

[16] = cAMP Responsive Elements (CRE) small molecule antagonists, cell-based qHTS assay (AID 1963591; active = well fitted inhibition curve with a large enough effect in the signal ratio in the repeat runs, not every such curve was filed as active; the % refers to the signal ratio)
Method in brief: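 Inhibition of NKH477-driven (0.25 uM final) CRE-beta-lactamase signal in HEK293T cells, 3 h compound exposure at 37 °C, detected by FRET substrate fluorescence.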

[17] = target: Beta-2 adrenergic receptor (Homo sapiens) (UniProt P07550); assay: Adrenergic beta2 receptor (ADRB2) small molecule antagonists, cell-based qHTS assay (AID 1963592); also: series mostly up to about 92 µM; nearly all actives have a fitted effect of over 50% in size
Method in brief: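 Cells (CHO, stable ADRB2 overexpression) incubated 18-20hr at 37C; compounds added from DMSO; agonist mix (1nM isoproterenol, 100uM IBMX, 25uM Ro-20-1724) added; 0.5hr RT; d2-cAMP and anti-cAMP-cryptate added; 1hr RT; 665/615 nm read.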

[18] = target: D(2) dopamine receptor (Homo sapiens) (UniProt P14416); assay: Dopamine D2 receptor (DRD2) small molecule agonists, cell-based qHTS assay (AID 1963594); also: nearly all actives have a fitted effect of over 35% in size
Method in brief: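 HEK293 cells stably expressing human DRD2, pre-treated with PDE inhibitor Ro20-1724 (0.1 mM final) and compound 10 min at room temperature, then stimulated with NKH477 (200nM […]) for 30 min. cAMP read by HTRF (665/620 nm).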

[19] = target: D(2) dopamine receptor (Homo sapiens) (UniProt P14416); assay: Dopamine D2 receptor (DRD2) small molecule antagonists, cell-based qHTS assay (AID 1963595; active = well fitted inhibition curve with a large enough effect in the signal ratio in the repeat runs, with a control signal flat; the % refers to the signal ratio)
Method in brief: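 Readout: HTRF cAMP, cAMP-d2 competing with cellular cAMP for anti-cAMP cryptate, read after 1 h. Cells: DRD2-HEK293. Conditions: 0.1 mM Ro20-1724, 12 nM quinpirole, 200 nM NKH477, 30 min RT.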
% is scaled to controls: 0 for no effect and ±100 for the full control effect.

5-hydroxytryptamine receptor 2A (Homo sapiens), sequence (P28223 whole entry, looked up): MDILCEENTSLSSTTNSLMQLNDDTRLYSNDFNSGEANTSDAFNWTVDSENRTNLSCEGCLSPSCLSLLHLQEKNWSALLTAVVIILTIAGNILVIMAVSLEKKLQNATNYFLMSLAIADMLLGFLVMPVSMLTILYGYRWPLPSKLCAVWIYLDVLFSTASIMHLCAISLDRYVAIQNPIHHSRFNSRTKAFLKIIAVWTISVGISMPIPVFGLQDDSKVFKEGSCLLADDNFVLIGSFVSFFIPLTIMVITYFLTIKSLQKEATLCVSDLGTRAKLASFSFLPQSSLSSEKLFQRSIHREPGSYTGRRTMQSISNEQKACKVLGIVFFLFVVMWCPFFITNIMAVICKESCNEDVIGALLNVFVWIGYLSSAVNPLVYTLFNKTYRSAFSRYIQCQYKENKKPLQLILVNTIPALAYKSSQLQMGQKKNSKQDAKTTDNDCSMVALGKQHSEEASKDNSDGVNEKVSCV
D(2) dopamine receptor (Homo sapiens), sequence (P14416 whole entry, looked up): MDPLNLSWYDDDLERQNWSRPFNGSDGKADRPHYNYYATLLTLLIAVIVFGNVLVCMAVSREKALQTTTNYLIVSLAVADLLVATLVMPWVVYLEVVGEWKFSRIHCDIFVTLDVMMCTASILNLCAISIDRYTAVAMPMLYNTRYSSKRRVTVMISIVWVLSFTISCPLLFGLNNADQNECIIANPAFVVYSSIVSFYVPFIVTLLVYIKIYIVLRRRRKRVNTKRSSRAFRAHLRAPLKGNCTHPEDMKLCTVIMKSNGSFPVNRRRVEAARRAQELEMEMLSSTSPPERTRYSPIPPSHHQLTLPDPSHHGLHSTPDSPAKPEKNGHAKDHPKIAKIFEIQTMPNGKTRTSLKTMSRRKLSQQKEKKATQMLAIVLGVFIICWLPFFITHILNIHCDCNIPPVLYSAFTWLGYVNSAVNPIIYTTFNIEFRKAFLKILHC
Beta-2 adrenergic receptor (Homo sapiens), sequence (P07550 whole entry, looked up): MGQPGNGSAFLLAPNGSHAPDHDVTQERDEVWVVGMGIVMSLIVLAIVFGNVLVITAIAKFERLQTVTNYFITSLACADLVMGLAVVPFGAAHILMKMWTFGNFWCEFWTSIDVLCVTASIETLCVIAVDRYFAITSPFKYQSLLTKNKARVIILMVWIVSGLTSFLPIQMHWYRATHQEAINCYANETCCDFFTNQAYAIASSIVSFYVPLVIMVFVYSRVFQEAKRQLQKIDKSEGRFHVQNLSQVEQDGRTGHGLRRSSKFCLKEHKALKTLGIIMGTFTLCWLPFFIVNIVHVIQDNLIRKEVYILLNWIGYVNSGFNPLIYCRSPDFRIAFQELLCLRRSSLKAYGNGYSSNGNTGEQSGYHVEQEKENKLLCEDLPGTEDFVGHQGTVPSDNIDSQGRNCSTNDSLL
Gonadotropin-releasing hormone receptor (Homo sapiens), sequence (P30968 whole entry, looked up): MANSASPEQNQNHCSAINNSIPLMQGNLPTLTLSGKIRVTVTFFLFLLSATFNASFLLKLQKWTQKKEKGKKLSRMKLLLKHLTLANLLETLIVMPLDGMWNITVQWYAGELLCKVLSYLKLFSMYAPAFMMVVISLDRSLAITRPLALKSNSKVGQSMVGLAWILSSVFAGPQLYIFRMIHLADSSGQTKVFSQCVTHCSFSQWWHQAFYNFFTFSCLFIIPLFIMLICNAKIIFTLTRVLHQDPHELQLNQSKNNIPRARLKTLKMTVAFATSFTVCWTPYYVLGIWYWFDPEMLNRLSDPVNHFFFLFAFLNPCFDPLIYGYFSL
Muscarinic acetylcholine receptor M1 (Homo sapiens), sequence (P11229 whole entry, looked up): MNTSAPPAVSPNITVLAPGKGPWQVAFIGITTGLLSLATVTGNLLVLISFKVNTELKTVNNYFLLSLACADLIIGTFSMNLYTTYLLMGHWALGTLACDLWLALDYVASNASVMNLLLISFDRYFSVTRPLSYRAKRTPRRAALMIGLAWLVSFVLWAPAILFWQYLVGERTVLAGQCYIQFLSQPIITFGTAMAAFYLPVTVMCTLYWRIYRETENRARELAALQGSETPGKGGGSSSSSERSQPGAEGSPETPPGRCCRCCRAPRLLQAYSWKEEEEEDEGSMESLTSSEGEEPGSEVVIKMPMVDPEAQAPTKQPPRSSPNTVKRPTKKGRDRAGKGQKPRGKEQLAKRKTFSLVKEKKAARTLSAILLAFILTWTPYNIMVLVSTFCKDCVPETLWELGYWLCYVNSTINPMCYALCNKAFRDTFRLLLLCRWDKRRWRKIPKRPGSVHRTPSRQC
KiSS-1 receptor (Homo sapiens), sequence (Q969F8 whole entry, looked up): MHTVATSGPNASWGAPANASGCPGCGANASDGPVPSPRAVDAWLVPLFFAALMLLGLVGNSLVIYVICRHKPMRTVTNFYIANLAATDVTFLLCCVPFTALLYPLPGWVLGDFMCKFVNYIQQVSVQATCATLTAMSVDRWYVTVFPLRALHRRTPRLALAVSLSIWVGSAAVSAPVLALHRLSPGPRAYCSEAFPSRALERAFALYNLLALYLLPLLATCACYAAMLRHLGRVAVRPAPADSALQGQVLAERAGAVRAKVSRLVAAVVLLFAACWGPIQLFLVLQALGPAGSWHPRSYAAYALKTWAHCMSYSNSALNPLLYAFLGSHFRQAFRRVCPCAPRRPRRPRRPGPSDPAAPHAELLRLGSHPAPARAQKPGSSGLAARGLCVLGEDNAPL

O=C(Nc1ccccc1)c1ccccc1O
active: Potency [2] 61.1 µM
inactive: Potency [1] | Potency [3] | outcome [4] | outcome [5] | Potency [6] | Potency [7] | Potency [8] | Potency [9] | Potency [10] | Potency [11] | Potency [12] | Potency [13] | Potency [14] | Potency [15] | Potency [16] | Potency [17] | Potency [18] | Potency [19]

COC(=O)CS
active: Potency [2] 52.4 µM
inactive: Potency [1] | Potency [3] | outcome [4] | outcome [5] | Potency [6] | Potency [7] | Potency [8] | Potency [9] | Potency [10] | Potency [11] | Potency [12] | Potency [13] | Potency [14] | Potency [15] | Potency [17] | Potency [18] | Potency [19]

CCN(CC)c1ccc(N)cc1
active: Potency [1] 22.3 µM | Potency [2] 31.5 µM
inactive: Potency [3] | outcome [4] | outcome [5] | Potency [6] | Potency [7] | Potency [8] | Potency [9] | Potency [10] | Potency [11] | Potency [12] | Potency [13] | Potency [14] | Potency [17]

CC1(C)[C@H]2CC[C@]1(C)C(=O)C2
active: Potency [2] 68.6 µM
inactive: Potency [1] | Potency [3] | outcome [4] | outcome [5] | Potency [6] | Potency [7] | Potency [8] | Potency [9] | Potency [16] | Potency [17] | Potency [18] | Potency [19]

O=Cc1cccc(Br)c1
inactive: Potency [1] | Potency [2] | Potency [3] | outcome [4] | outcome [5] | Potency [6] | Potency [7] | Potency [8] | Potency [9] | Potency [11] | Potency [12] | Potency [13] | Potency [15] | Potency [16] | Potency [17] | Potency [18] | Potency [19]

CCOC(=O)N1CCC(n2c(=O)[nH]c3cc(Cl)ccc32)CC1
inactive: Potency [1] | Potency [2] | Potency [3] | outcome [4] | outcome [5] | Potency [6] | Potency [7] | Potency [8] | Potency [9] | Potency [11] | Potency [13] | Potency [14] | Potency [17]

CCN[C@@H]1C[C@H](N)[C@@H](OC2OC(CN)=CCC2N)[C@H](O)[C@H]1O[C@H]1OC[C@](C)(O)[C@H](NC)[C@H]1O (some centres not stated)
inactive: activity change, negative = cytotoxicity [1] -5.32% [at 0.349 µM] | activity, positive = activation [2] 8.13% [at 0.349 µM] | activity change [3] -1.46% [at 0.217 µM, hits give high values] | activation [4] -0.712% [at 0.29 µM] | activation [5] 1.44% [at 0.217 µM] | activation [6] 2.31% [at 0.249 µM] | activation [7] -0.776% [at 0.249 µM] | activity change, negative = cytotoxicity [8] -10.4% [at 0.249 µM] | activity change, negative = cytotoxicity [9] -18.4% [at 0.249 µM] | activation [10] 5.55% [at 0.249 µM] | activation [15] -0.986% [at 0.349 µM] | activity change, negative = inhibition [16] -9.29% [at 0.349 µM] | activity change, negative = inhibition [17] -0.979% [at 0.349 µM] | activation [18] -8.99% [at 0.349 µM]

Cc1cc2c(OCC(CNC(C)(C)C)OC(=O)c3ccccc3)cccc2[nH]1 (configuration not stated)
inactive: Potency [1] | Potency [2] | Potency [3] | outcome [4] | outcome [5] | Potency [6] | Potency [7] | Potency [8] | Potency [9] | Potency [10] | Potency [15] | Potency [16] | Potency [18] | Potency [19]

Nc1ccc2cc(S(=O)(=O)O)cc(O)c2c1
inactive: Potency [1] | Potency [2] | Potency [3] | outcome [4] | outcome [5] | Potency [6] | Potency [7] | Potency [8] | Potency [9] | Potency [12] | Potency [13] | Potency [14]

COc1ccc(CN(CCN(C)C)c2ncccn2)cc1
inactive: Potency [1] | Potency [2] | Potency [3] | outcome [4] | outcome [5] | Potency [6] | Potency [7] | Potency [8] | Potency [10] | Potency [11] | Potency [12] | Potency [13] | Potency [14] | Potency [15] | Potency [17] | Potency [18] | Potency [19]
